Assay results taken from publication PMC5540273 (PLoS ONE, 2017).

Experiments:
Conditions in all cases: concentration: 1 μM, replicates: in singlicate; n = 1
CDC2L2 = test system: CDC2L2
CDC2L5 = test system: T1, CDC2L5
T1 construct: gene CDK13

CDK11 = test system: T2, CDK11
T2 construct: gene CDK19

CDK2 = test system: CDK2
CDK3 = test system: CDK3
CDK4-cyclinD1 = test system: CDK4-cyclinD1
CDK4-cyclinD3 = test system: CDK4-cyclinD3
CDK4 = test system: CDK4
CDK5 = test system: CDK5
CDK7 = test system: CDK7
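Also: KINOMEscan kinase panel screen.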

| SMILES | %Inh (CDC2L2) [%] | %Inh (CDC2L5) [%] | %Inh (CDK11) [%] | %Inh (CDK2) [%] | %Inh (CDK3) [%] | %Inh (CDK4-cyclinD1) [%] | %Inh (CDK4-cyclinD3) [%] | %Inh (CDK4) [%] | %Inh (CDK5) [%] | %Inh (CDK7) [%] |
| --- | --- | --- | --- | --- | --- | --- | --- | --- | --- | --- |
| CN(C)S(=O)(=O)c1cc(-c2ccc3nccc(-c4cccc(S(N)(=O)=O)c4)c3c2)cnc1N [GSK1669921] | 3 | 0 | 54 | 0 | 9 | 0 | 0 | 0 | 0 | 58 |
| COc1cccc(NC(=O)NC2CCN(c3ccnc(Nc4cc(OC)c(OC)c(OC)c4)n3)C2)c1 (centres unmarked) [GSK1379763] | 10 | 0 | 5 | 0 | 21 | 0 | 0 | 0 | 0 | 0 |
| Nc1n[nH]c2cnc(-c3ccccc3)cc12 [SB-642124] | 0 | 0 | 0 | 0 | 9 | 23 | 47 | 27 | 0 | 22 |
| Cn1cc(-c2ccc3c(c2)CCN3C(=O)Cc2cccc(F)c2)c2c(N)ncnc21 [GSK2603358] | 21 | 0 | 96.7 | 0 | 7 | 2 | 0 | 17 | 0 | 0 |
| Cc1ccc(C(=O)N2CC[C@@H](O)C2)cc1-n1c(C)cc(OCc2ccc(F)cc2F)c(Br)c1=O | 0 | 0 | 0 | 0 | 0 | 0 | 0 | 0 | 0 | 0 |
| c1ccc(Oc2ccc(Nc3ccnc4cc(-c5ccc(CNCCN6CCOCC6)o5)ccc34)cc2)nc1 [GW567145] | 5 | 0 | 1 | 0 | 0 | 38 | 0 | 1 | 0 | 8 |
| COc1ccc(Nc2nccc(N3CCC(NC(=O)Nc4cccc(OC)c4)C3)n2)cc1 (centres unmarked) [GSK1379742] | 0 | 0 | 56 | 0 | 27 | 0 | 0 | 13 | 0 | 0 |
| COc1cccc(-c2ccc3c(NC(=O)C4CC4)n[nH]c3n2)c1 [SB-710903] | 1 | 0 | 0 | 33 | 41 | 61 | 15 | 52 | 0 | 0 |
| C[C@@H]1CC[C@@H](C(=O)Nc2ccccc2)CN1c1cc(-c2ccc3c(N)n[nH]c3c2)nc(N)n1 [GSK2286062] | 20 | 0 | 0 | 20 | 0 | 0 | 0 | 16 | 0 | 0 |
| Nc1ncc(-c2ccc3nccc(-c4ccncc4)c3c2)cc1S(=O)(=O)N1CCOCC1 [GSK1627798] | 0 | 0 | 40 | 1 | 6 | 0 | 47 | 0 | 0 | 72 |
| Cl.Cl.NCC(NCc1ccc(-c2ccnc3[nH]ccc23)s1)c1ccccc1 (centres unmarked) [GSK1321565] | 23 | 0 | 2 | 0 | 0 | 5 | 0 | 50 | 0 | 65 |
| CC(=O)N1CCN(c2ccc(Nc3nccc(-c4sc(C(C)C)nc4-c4cccc(NS(=O)(=O)c5cccc(Cl)c5)c4)n3)cn2)CC1 [GSK1660437] | 0 | 21 | 0 | 97.1 | 98.6 | 79 | 4 | 76 | 100 | 59 |
| CN1CCN(Cc2cccc(-c3ccc4c(Nc5ccc(Oc6ccccc6)cc5)ccnc4c3)c2)CC1 [GW578342] | 16 | 0 | 0 | 0 | 2 | 0 | 0 | 34 | 0 | 5 |
| Fc1ccc(-c2ncn(C3CCNCC3)c2-c2ccnc(Oc3ccc(-c4ccccc4)cc3)n2)cc1 [SB-245391] | 9 | 43 | 22 | 19 | 26 | 0 | 34 | 15 | 0 | 41 |
| CC(=O)Nc1nc2cnc(Nc3cc(NC(=O)c4cccc(C5(C#N)CC5)c4Cl)ccc3C)nc2s1 | 33 | 17 | 23 | 0 | 0 | 0 | 0 | 0 | 0 | 0 |
| COc1ccc(Nc2nccc(NCCNC(=O)c3cc4ccccc4s3)n2)cc1 [GSK1379896] | 1 | 0 | 10 | 0 | 5 | 0 | 0 | 13 | 0 | 0 |

| SMILES | %Inh (CDC2L2) [%] | %Inh (CDC2L5) [%] | %Inh (CDK11) [%] | %Inh (CDK2) [%] | %Inh (CDK3) [%] | %Inh (CDK4-cyclinD1) [%] | %Inh (CDK4-cyclinD3) [%] | %Inh (CDK4) [%] | %Inh (CDK5) [%] | %Inh (CDK7) [%] |
| --- | --- | --- | --- | --- | --- | --- | --- | --- | --- | --- |
| Oc1cc(Nc2ccnc3cc(I)ccc23)ccc1F [GW552771] | 0 | 0 | 10 | 0 | 0 | 11 | 0 | 0 | 0 | 0 |
| O=C(NC1CCN(c2ccnc(Nc3ccc(F)cc3)n2)C1)c1cc2ccccc2s1 (centres unmarked) [GSK1379716] | 14 | 0 | 36 | 0 | 18 | 14 | 0 | 0 | 7 | 0 |
| COc1cc(Nc2nccc(N3CCC(NC(=O)c4cc5ccccc5s4)C3)n2)cc(OC)c1OC (centres unmarked) [GSK1379760] | 5 | 0 | 19 | 0 | 11 | 41 | 0 | 14 | 0 | 16 |
| O=C(Nc1n[nH]c2nc(-c3ccc(O)cc3)ccc12)C1CC1 [SB-710363] | 0 | 69 | 0 | 75 | 84 | 83 | 78 | 0 | 0 | 41 |
| c1ccc(-c2n[nH]cc2Nc2ccnc3ccccc23)nc1 [GW694077] | 6 | 0 | 6 | 0 | 7 | 58 | 46 | 37 | 0 | 47 |
| COc1cc(Nc2ncc3c(C)nc(-c4cc5ccccc5[nH]4)n3n2)cc(OC)c1OC [GW869516] | 8 | 0 | 1 | 0 | 31 | 22 | 0 | 0 | 0 | 0 |
| Clc1ccc(-c2nn3ncccc3c2-c2ccnc(Nc3ccc4c(c3)OCCO4)n2)cc1 [GW829116] | 0 | 0 | 0 | 0 | 0 | 0 | 0 | 0 | 7 | 0 |
| CN(C)Cc1ccc(-c2ccc3c(Nc4ccc(Oc5ccccn5)cc4)ccnc3c2)o1 [GW567148] | 0 | 0 | 0 | 0 | 0 | 0 | 0 | 25 | 0 | 62 |
| CCCCc1nn2ncccc2c1-c1ccnc(Nc2ccc(N3CCN(C)CC3)cc2)n1 [GW684941] | 7 | 0 | 19 | 0 | 9 | 63 | 53 | 46 | 0 | 34 |
| CN(c1ccc(NC(=O)Nc2cc(C(F)(F)F)ccc2F)cc1)c1ccnc(Nc2ccc(S(N)(=O)=O)cc2)n1 [GW809893] | 94 | 83 | 98.8 | 99.7 | 99 | 14 | 5 | 0 | 97.1 | 95.3 |
| FC(F)(F)c1ccc(/C=C/c2cncnc2Nc2ccc3[nH]c(Cc4ccccc4)nc3c2)cc1 [GW709199] | 0 | 6 | 10 | 0 | 50 | 23 | 0 | 6 | 0 | 0 |
| Cc1cccc(NC(=O)Nc2ccc(Oc3ncnc4ccn(C)c34)cc2)c1 | 0 | 0 | 77 | 0 | 2 | 0 | 0 | 0 | 15 | 0 |
| Cn1cc(-c2ccc3c(c2)CCN3C(=O)Cc2cccc(Cl)c2)c2c(N)ncnc21 [GSK2606590] | 18 | 0 | 99.5 | 0 | 7 | 0 | 0 | 34 | 0 | 0 |
| O=C(O)C(F)(F)F.O=C(O)C(F)(F)F.O=c1[nH]ccc2nc(N[C@@H]3CCCNC3)nc(Nc3ccc(S(=O)(=O)N4CCOCC4)cc3)c12 [GSK2177277] | 17 | 0 | 0 | 88 | 88 | 98.1 | 99.8 | 62 | 90.8 | 99.6 |
| O=c1[nH]cc(-c2ccc(N3CCOCC3)cc2)c2sc(-c3cn[nH]c3)cc12 [GSK2276055] | 12 | 0 | 0 | 0 | 6 | 0 | 21 | 0 | 0 | 2 |
| CCn1c(-c2nonc2N)nc2c(C#CC(C)(C)O)ncc(OCCCCN)c21.O=C(O)C(F)(F)F.O=C(O)C(F)(F)F [GSK507274] | 0 | 0 | 0 | 3 | 16 | 0 | 0 | 0 | 0 | 0 |
